Values joined by “and” are separate entries in the source; they are usually repeats but may differ in a detail not shown here. Equal entries are not always repeated. Records with an inconclusive call do not appear. Active and inactive are the calls of the source. Calls follow the shape of the full dose curve.
Experiment: qHTS assay to identify small molecule agonists of H2AX - cell viability counter screen (AID 1224847); also: nearly all actives have a fitted effect of over 30% in size; as to activity change, negative = cytotoxicity: top concentration of the series differs between compounds
Conditions: CHO-K1 viability, CellTiter-Glo luminescence, 3 h; series mostly up to 154 µM; activity change, negative = cytotoxicity: at the top concentration
Excerpt: National Center for Advancing Translational Sciences [NCATS]
NIH Chemical Genomics Center [NCGC]
U.S. Environmental Protection Agency [EPA]
National Institutes of Environmental Health Sciences [NIEHS]
National Toxicology Program [NTP]
U.S. Food and Drug Administration [FDA]
HTRF phospho-H2AX (Ser139) assay (Cisbio Bioassays, US) enables the quantitative detection of the histone variant H2AX when phosphorylated on serine 139. When double-stranded DNA breaks, either by ionizing radiation or endogenous physiological processes, H2AX becomes phosphorylated at Ser139. This phospho-Ser139 serves as a sensitive biomarker for the detection of such breaks, localizing the site of DNA repair. So, HTRF phospho-H2AX Ser139 is a pertinent assay to study genome stability, the cell cycle, DNA repair, and it serves as a biomarker for cancer, and to understand aging. Wild type CHO-K1 cells were used to identify the inducers of Phospho-H2AX Ser 139 from the Tox21 compound collections. Also cytotoxicity of the Tox21 10K compound library against the CHO-K1 cell line was tested by measuring the cell viability using CellTiter-Glo assay (Promega, Madison, WI).
Tox21 Assay Protocol Summary:
The CHO-K1 cells suspended in culture medium containing 10% FBS were dispensed at 1000 cells/ 3 ul/well in 1536-well white wall/solid bottom plates (Greiner Bio-One North America, NC) using a Multidrop Combi (Thermo Fisher Scientific Inc., Waltham, MA). After the assay plates were incubated at 37C overnight, 23 nl of compounds at 15 concentrations (from 5-48 columns) or positive control (from 1 to 4 columns) were transferred to the assay plates using a Pintool station (Wako, San Diego, CA) into each well resulting in a final DMSO concentration of 0.76%. After 3hr incubation at 37C, 3 uL/well CellTiter-Glo luminescent cell viability reagent (Promega Corporation, Madison, WI) was added using a Flying Reagent Dispenser (FRD) (Aurora Discovery, CA). After incubation at room temperature for 30 min, the luminescence intensity was read using a ViewLux plate reader (PerkinElmer, Waltham, MA).
% is scaled to controls: 0 for no effect and ±100 for the full control effect; potency is read from the fitted curve at half-maximal effect.

SMILES	Potency	activity change, negative = cytotoxicity
CCCCOCN(C(=O)CCl)c1c(CC)cccc1CC	101 µM (active)	
C[C@]12Cc3nonc3C[C@@H]1CC[C@@H]1[C@@H]2CC[C@@]2(C)[C@H]1CC[C@]2(C)O	49.2 µM (active)	
Nc1ccc(Cl)cc1C(=O)c1ccccc1	101 µM (active)	
CC1(C)CN=C(NN=C(/C=C/c2ccc(C(F)(F)F)cc2)/C=C/c2ccc(C(F)(F)F)cc2)NC1	25.3 µM (active)	
C=COCCCl		-1.1% (inactive)
Brc1c(Br)c(Br)c(Oc2c(Br)c(Br)c(Br)c(Br)c2Br)c(Br)c1Br		2.26% [at 31.6 µM] (inactive)
N#CCCSCCC#N		0.884% (inactive)
Cc1cc(C(F)(C(F)(F)F)C(F)(F)F)ccc1NC(=O)c1cccc(I)c1C(=O)NC(C)(C)CS(C)(=O)=O		2.19% [at 70.9 µM] (inactive)
CCC[CH2][Sn]([CH2]CCC)([CH2]CCC)[O]C(=O)c1ccccc1	0.713 µM (active)	
Cc1cc(C(C)(C)c2cc(C)c(O)c(C)c2)cc(C)c1O	109 µM (active)	
N#CCCO		2.57% (inactive)
N#Cc1ccccc1N		1.98% (inactive)
CCC(C)c1cc([N+](=O)[O-])cc([N+](=O)[O-])c1OC(=O)C=C(C)C (stereo not given)	56.6 µM (active)	
CC(C)C(=O)Cl		-2.45% (inactive)
Oc1ccc(C2(c3ccc(O)cc3)c3ccccc3-c3ccccc32)cc1	89.8 µM (active)	
CCOc1cc(C(C)(C)C)ccc1C1COC(c2c(F)cccc2F)=N1 (stereo not given)	30.7 µM (active)	
Nc1ccccc1C(=O)Oc1ccc2ccccc2c1	80 µM (active)	
ClC1=C(Cl)C2(Cl)C3C(Cl)C=CC3C1(Cl)C2(Cl)Cl (stereo not given)	113 µM (active)	
Clc1ccc(C(c2ccccc2Cl)C(Cl)(Cl)Cl)cc1 (stereo not given)	101 µM (active) and 66.2 µM (active)	
Nc1ccc(Sc2ccc(N)cc2)cc1		-1.12% (inactive)

SMILES	Potency	activity change, negative = cytotoxicity
Cn1cc(C2=C(c3cn(C4CCN(Cc5ccccn5)CC4)c4ccccc34)C(=O)NC2=O)c2ccccc21		-5.89% [at 70.9 µM] (inactive)
CCCCCCCCc1ccc(O)cc1	25.5 µM (active)	
O=C1NCN(c2ccccc2)C12CCN(CC1COc3ccccc3O1)CC2 (stereo not given)		-11.4% [at 70.9 µM] (inactive)
CC(Cc1ccc(C(C)(C)C)cc1)CN1C[C@@H](C)O[C@@H](C)C1 (stereo not given in full)	63.5 µM (active)	
O=C(CBr)c1ccc(O)cc1		8.04% (inactive)
COc1ccc(N)cc1N	41.4 µM (active) and 54.4 µM (active)	
NC(=O)CCl		2.96% (inactive)
CC1(c2ccc(Oc3ccccc3)cc2)OC(=O)N(Nc2ccccc2)C1=O (stereo not given)	50.8 µM (active)	
Clc1ccc(CO/N=C(\Cn2ccnc2)c2ccc(Cl)cc2Cl)c(Cl)c1	49.2 µM (active)	
Oc1ccc(C(c2ccc(O)cc2)(C(F)(F)F)C(F)(F)F)cc1	113 µM (active)	
ClC1=C(Cl)[C@]2(Cl)[C@@H]3[C@@H](Cl)[C@H](Cl)C[C@@H]3[C@@]1(Cl)C2(Cl)Cl		-0.711% (inactive)
CC(C)OC(=O)C(O)(c1ccc(Cl)cc1)c1ccc(Cl)cc1	56.6 µM (active)	
O=C(O)C1C2CCC(O2)C1C(=O)O (stereo not given)	inactive	
BrCBr		2.53% (inactive)
CC(C)(C)c1cc([N+](=O)[O-])cc(C(C)(C)C)c1O	50.5 µM (active)	
CC(=O)C(Cl)(Cl)Cl	30.8 µM (active)	
COc1cccc2c1C(=O)c1c(O)c3c(c(O)c1C2=O)C[C@@](O)(C(=O)CO)CC3OC1CC(N2CCOC(OC)C2)C(O)C(C)O1 (stereo not given in full)		-10.1% [at 70.9 µM] (inactive)
COc1ccc(OC)c(CC(C)N)c1 (stereo not given)		-0.313% (inactive)
Oc1c(Cl)c(Cl)cc(Cl)c1Cl	87.3 µM (active)	
CCCCOP(=O)(CCCC)OCCCC		-5.66% (inactive)

Source: PubChem BioAssay (Tox21)
